Experimental findings from PubChem BioAssay (Tox21) are described below.

Records with an inconclusive call do not appear. A number with no mark means an inactive call. Unless noted, calls follow the shape of the dose curve; as a rule, active = well fitted cell-killing curve with a large enough effect in the repeat runs (not every such curve was filed as active); inconclusive = weak or mixed curves, or effect the other way; inactive = no such curve, though single readings can be large or run the other way.
% is scaled to controls: 0 for no effect and ±100 for the full control effect.

Bile acid receptor (Homo sapiens), sequence (Q96RI1 whole entry, looked up): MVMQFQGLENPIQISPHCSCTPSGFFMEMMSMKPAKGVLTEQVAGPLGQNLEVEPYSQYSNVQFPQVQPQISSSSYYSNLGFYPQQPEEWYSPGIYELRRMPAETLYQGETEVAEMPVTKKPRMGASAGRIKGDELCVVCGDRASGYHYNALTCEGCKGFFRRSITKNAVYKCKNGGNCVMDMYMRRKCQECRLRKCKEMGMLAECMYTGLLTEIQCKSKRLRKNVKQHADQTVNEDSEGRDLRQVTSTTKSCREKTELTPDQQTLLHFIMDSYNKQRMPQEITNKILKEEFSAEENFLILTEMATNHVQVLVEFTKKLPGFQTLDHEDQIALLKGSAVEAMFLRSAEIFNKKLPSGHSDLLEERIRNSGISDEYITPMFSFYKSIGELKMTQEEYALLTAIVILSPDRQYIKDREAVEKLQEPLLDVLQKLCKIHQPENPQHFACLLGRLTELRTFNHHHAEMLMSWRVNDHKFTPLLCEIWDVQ

Tested on in one test: not listed separately
Description: qHTS assay to identify small molecule agonists of the farnesoid-X-receptor (FXR) signaling pathway - cell viability counter screen (AID 743218; active = well fitted cell-killing curve with a large enough effect in the repeat runs; also: nearly all actives have a fitted effect of over 45% in size). Conditions: FXR-bla HEK293T viability, CellTiter-Glo luminescence, 16 h; series mostly up to 62.6 µM; viability change, negative = cytotoxic: at the top concentration. Put shortly: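 Parallel cytotoxicity test: compound-treated (16 h, 37 C) HEK 293T FXR-bla reporter cells were lysed with CellTiter-Glo and luminescence recorded.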
On the technique in general: qHTS replaces the single test concentration by a dilution series.
Turning to `CC(=O)CCc1ccc(O)cc1`, the “viability change, negative = cytotoxic” value is -0.706%.

For `OC[C@H]1O[C@@H]2O[C@H]3[C@H](O)[C@@H](O)[C@@H](O[C@H]4[C@H](O)[C@@H](O)[C@@H](O[C@H]5[C@H](O)[C@@H](O)[C@@H](O[C@H]6[C@H](O)[C@@H](O)[C@@H](O[C@H]7[C@H](O)[C@@H](O)[C@@H](O[C@H]8[C@H](O)[C@@H](O)[C@@H](O[C@H]9[C@H](O)[C@@H](O)[C@@H](O[C@H]1[C@H](O)[C@H]2O)O[C@@H]9CO)O[C@@H]8CO)O[C@@H]7CO)O[C@@H]6CO)O[C@@H]5CO)O[C@@H]4CO)O[C@@H]3CO`, the “viability change, negative = cytotoxic” value is 8.37% [at 29.1 µM].

Consider `CC(C)COC(=O)C(C)C`, for which the “viability change, negative = cytotoxic” value is -7.9%.

Take `Cc1nccn1CC1CCc2c(c3ccccc3n2C)C1=O` (stereo not given): the “viability change, negative = cytotoxic” value was -1.78%.

`C=CCOCC(O)CS(=O)(=O)O` (stereo not given): the “viability change, negative = cytotoxic” value was 3.67% [at 81.1 µM].

On to `OCCN1C[C@H](O)[C@@H](O)[C@H](O)[C@H]1CO`, for which the “viability change, negative = cytotoxic” value was 7.83%.

`COc1cccc(OC)c1`: the “viability change, negative = cytotoxic” value was 17.5%.

`CCOC(=O)Cn1c(=O)sc2cccc(Cl)c21`: the “viability change, negative = cytotoxic” value was -20.6%.

In the case of `O=C(O)C(O)[C@H](O)[C@@H](O)[C@H](O)[C@H](O)CO` (stereo not given in full), the “viability change, negative = cytotoxic” value is 11.9% [at 81.1 µM].

Consider `N#CC1(O)CCCCC1`, for which the “viability change, negative = cytotoxic” value was 3.49% [at 81.1 µM].

For the compound `O=C1OC(=O)c2cc([N+](=O)[O-])ccc21`, the “viability change, negative = cytotoxic” value is -6.77%.

`O=C1CC2(CCCC2)CC(=O)N1`: the “viability change, negative = cytotoxic” value was 4.37%.

For `O=C(O)CCNC(=O)c1ccc(N=Nc2ccc(O)c(C(=O)O)c2)cc1`, the “viability change, negative = cytotoxic” value is 25%.

With `FC(F)(F)C(F)(F)C(F)(F)C(F)(F)C(F)(F)C(F)(F)C(F)(F)C(F)(F)C(F)(F)C(F)(F)F`, the viability change, negative = cytotoxic was 1.72% [at 5.95 µM].

For the compound `N#CCc1ccccc1[N+](=O)[O-]`, the “viability change, negative = cytotoxic” value was 3.4%.

In the case of `NC(=O)c1c(Cl)cccc1Cl`, the “viability change, negative = cytotoxic” value is 4.2%.

Consider `C#CC(O)C(CC)CCCC` (stereo not given), for which the “viability change, negative = cytotoxic” value was -1.95%.

With `CN1[C@@H]2CC[C@H]1CC(NC(=O)n1c(=O)[nH]c3ccccc31)C2` (stereo not given in full), the “viability change, negative = cytotoxic” value is -20.1%.

Take `CCN1CCCC1CNC(=O)c1cc(S(N)(=O)=O)ccc1OC` (stereo not given): the “viability change, negative = cytotoxic” value is -17.7%.

In the case of `C=C(C)[C@H]1CC=C(C)CC1`, the “viability change, negative = cytotoxic” value is 6.07%.

For `CC1(C)OC(=O)Nc2ccc(Br)cc21`, the “viability change, negative = cytotoxic” value is 0.556%.

For the compound `Cc1ccc(Nc2ccc(O)c3c2C(=O)c2ccccc2C3=O)cc1`, the “viability change, negative = cytotoxic” value was -3.29%.

Consider `C(=C(c1ccccc1)c1ccccc1)c1ccccc1`, for which the “viability change, negative = cytotoxic” value is 18.8%.

Take `CC(C)CCOC(=O)CC(C)C`: the “viability change, negative = cytotoxic” value was 20.5%.

Regarding `CNc1ncnc2nc[nH]c12`, the “viability change, negative = cytotoxic” value was -2.19% [at 81.1 µM].

For `CC(O)CN(CCCN(C)C)CCCN(C)C` (stereo not given), the “viability change, negative = cytotoxic” value was 2.66%.

Consider `COc1ccc2cc(C=O)ccc2c1`, for which the “viability change, negative = cytotoxic” value was 15.2%.

With `CN(C)N=Nc1ccccc1`, the “viability change, negative = cytotoxic” value is -9.68%.

Consider `O=C1C(CCS(=O)c2ccccc2)C(=O)N(c2ccccc2)N1c1ccccc1` (stereo not given), for which the “viability change, negative = cytotoxic” value is 3.93%.

The target of another test is Bile acid receptor (Homo sapiens) (UniProt Q96RI1). The test can be described thus: qHTS assay to identify small molecule agonists of the farnesoid-X-receptor (FXR) signaling pathway (AID 743220; active = well fitted activation curve with a large enough effect in the signal ratio in the repeat runs, not every such curve was filed as active; the % refers to the signal ratio). Conditions: HEK293T FXR-UAS-bla, beta-lactamase FRET ratio, 16 h; series mostly up to 62.6 µM; activation: at the top concentration. Put shortly:
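Beta-lactamase reporter under UAS control in GeneBLAzer FXR HEK 293T cells (5000/well) measured with LiveBLAzer FRET substrate after 2 h at room temperature. Compound exposure lasted 16 h at 37C.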
For `CC(C)COC(=O)C(C)C`, the “activation” value was 1.89%.

Consider `O=C(O)c1cccc(C(=O)O)n1`, for which the “activation” value is -0.527%.

Regarding `OCCN1C[C@H](O)[C@@H](O)[C@H](O)[C@H]1CO`, the “activation” value was 0.791%.

For `COc1cccc(OC)c1`, the “activation” value is 3.36%.

With `CCCOc1ccccc1-c1nc2n[nH]nc2c(=O)[nH]1`, the “activation” value was -3.5%.

`CCOC(=O)Cn1c(=O)sc2cccc(Cl)c21`: the “activation” value is 2.97%.

In the case of `O=C(O)C(O)[C@H](O)[C@@H](O)[C@H](O)[C@H](O)CO` (stereo not given in full), the “activation” value was -2.03% [at 81.1 µM].

With `NS(=O)(=O)c1cc(C2(O)NC(=O)c3ccccc32)ccc1Cl` (stereo not given), the “activation” value is -2.86%.

For `N#CC1(O)CCCCC1`, the “activation” value is -0.873% [at 81.1 µM].

In the case of `O=C1CC2(CCCC2)CC(=O)N1`, the “activation” value was 4.6%.

For `O=C(O)CCNC(=O)c1ccc(N=Nc2ccc(O)c(C(=O)O)c2)cc1`, the “activation” value was 5.47%.

`N#CCc1ccccc1[N+](=O)[O-]`: the “activation” value was -1.29%.

In the case of `NC(=O)c1c(Cl)cccc1Cl`, the “activation” value was 2.85%.

As to `CN1[C@@H]2CC[C@H]1CC(NC(=O)n1c(=O)[nH]c3ccccc31)C2` (stereo not given in full), the “activation” value is -4.47%.

Take `C=CCSCC1Nc2cc(Cl)c(S(N)(=O)=O)cc2S(=O)(=O)N1` (stereo not given): the “activation” value is -0.148%.

For the compound `CC1(C)OC(=O)Nc2ccc(Br)cc21`, the “activation” value is 4.95%.

With `Cc1ccc(Nc2ccc(O)c3c2C(=O)c2ccccc2C3=O)cc1`, the “activation” value is -0.0124%.

As for `C(=C(c1ccccc1)c1ccccc1)c1ccccc1`, the “activation” value is 1.61%.

On to `CC(C)CCOC(=O)CC(C)C`, for which the “activation” value is -3.04%.

For the compound `COc1ccc(COC=O)cc1`, the “activation” value is -2.75%.

Tested on in the next test: not listed separately
The test can be described thus: qHTS assay to identify small molecule antagonists of the farnesoid-X-receptor (FXR) signaling pathway - cell viability counter screen (AID 743221). Also: nearly all actives have a fitted effect of over 50% in size. The settings on record: FXR-bla HEK293T viability, CellTiter-Glo luminescence, 16 h; series mostly up to 62.6 µM; activity change, negative = cytotoxicity: at the top concentration. Put shortly: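 CellTiter-Glo, 30 min RT, luminescence; same wells as the LiveBLAzer FRET read. Cells: FXR-UAS-bla HEK 293T. Treatment: compound with chenodeoxycholic acid 50 uM final, 16 h at 37 C.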
With `CC(=O)CCc1ccc(O)cc1`, the “activity change, negative = cytotoxicity” value is -12.9%.

With `OC[C@H]1O[C@@H]2O[C@H]3[C@H](O)[C@@H](O)[C@@H](O[C@H]4[C@H](O)[C@@H](O)[C@@H](O[C@H]5[C@H](O)[C@@H](O)[C@@H](O[C@H]6[C@H](O)[C@@H](O)[C@@H](O[C@H]7[C@H](O)[C@@H](O)[C@@H](O[C@H]8[C@H](O)[C@@H](O)[C@@H](O[C@H]9[C@H](O)[C@@H](O)[C@@H](O[C@H]1[C@H](O)[C@H]2O)O[C@@H]9CO)O[C@@H]8CO)O[C@@H]7CO)O[C@@H]6CO)O[C@@H]5CO)O[C@@H]4CO)O[C@@H]3CO`, the “activity change, negative = cytotoxicity” value was -2.73% [at 29.1 µM].

For the compound `CC(C)COC(=O)C(C)C`, the “activity change, negative = cytotoxicity” value was 0.971%.

For `Cc1nccn1CC1CCc2c(c3ccccc3n2C)C1=O` (stereo not given), the “activity change, negative = cytotoxicity” value was -2.28%.

On to `C=CCOCC(O)CS(=O)(=O)O` (stereo not given), for which the “activity change, negative = cytotoxicity” value was -1.17% [at 81.1 µM].

For the compound `OCCN1C[C@H](O)[C@@H](O)[C@H](O)[C@H]1CO`, the “activity change, negative = cytotoxicity” value is 0.0049%.

Consider `COc1cccc(OC)c1`, for which the “activity change, negative = cytotoxicity” value is 15.1%.

In the case of `CCCOc1ccccc1-c1nc2n[nH]nc2c(=O)[nH]1`, the “activity change, negative = cytotoxicity” value was 3.95%.

With `CCOC(=O)Cn1c(=O)sc2cccc(Cl)c21`, the “activity change, negative = cytotoxicity” value was -1.4%.

Consider `O=C(O)C(O)[C@H](O)[C@@H](O)[C@H](O)[C@H](O)CO` (stereo not given in full), for which the “activity change, negative = cytotoxicity” value was 5.29% [at 81.1 µM].

Consider `NS(=O)(=O)c1cc(C2(O)NC(=O)c3ccccc32)ccc1Cl` (stereo not given), for which the “activity change, negative = cytotoxicity” value was -1.93%.

As to `N#CC1(O)CCCCC1`, the “activity change, negative = cytotoxicity” value is 1.31% [at 81.1 µM].

Take `O=C1OC(=O)c2cc([N+](=O)[O-])ccc21`: the “activity change, negative = cytotoxicity” value is -1.31%.

Regarding `C=C(C)C(=O)NCCCN(C)C`, the “activity change, negative = cytotoxicity” value was -0.293%.

As for `O=C1CC2(CCCC2)CC(=O)N1`, the “activity change, negative = cytotoxicity” value is 7.21%.

Consider `O=C(O)CCNC(=O)c1ccc(N=Nc2ccc(O)c(C(=O)O)c2)cc1`, for which the “activity change, negative = cytotoxicity” value is 9.87%.

Turning to `FC(F)(F)C(F)(F)C(F)(F)C(F)(F)C(F)(F)C(F)(F)C(F)(F)C(F)(F)C(F)(F)C(F)(F)F`, the activity change, negative = cytotoxicity is 9.95% [at 5.95 µM].

For the compound `N#CCc1ccccc1[N+](=O)[O-]`, the “activity change, negative = cytotoxicity” value was -1.18%.

In the case of `NC(=O)c1c(Cl)cccc1Cl`, the “activity change, negative = cytotoxicity” value was -7.45%.

In the case of `CC/C=C\CCCCO`, the “activity change, negative = cytotoxicity” value is -18%.

With `C#CC(O)C(CC)CCCC` (stereo not given), the “activity change, negative = cytotoxicity” value was 4.78%.

In the case of `CN1[C@@H]2CC[C@H]1CC(NC(=O)n1c(=O)[nH]c3ccccc31)C2` (stereo not given in full), the “activity change, negative = cytotoxicity” value is -20.5%.

Take `CCN1CCCC1CNC(=O)c1cc(S(N)(=O)=O)ccc1OC` (stereo not given): the “activity change, negative = cytotoxicity” value is -19.1%.

With `C=C(C)[C@H]1CC=C(C)CC1`, the “activity change, negative = cytotoxicity” value was -1.04%.

On to `C=CCSCC1Nc2cc(Cl)c(S(N)(=O)=O)cc2S(=O)(=O)N1` (stereo not given), for which the “activity change, negative = cytotoxicity” value was -0.0058%.

As to `CC1(C)OC(=O)Nc2ccc(Br)cc21`, the “activity change, negative = cytotoxicity” value is 9.58%.

As for `Cc1ccc(Nc2ccc(O)c3c2C(=O)c2ccccc2C3=O)cc1`, the “activity change, negative = cytotoxicity” value is -5.28%.

On to `C(=C(c1ccccc1)c1ccccc1)c1ccccc1`, for which the “activity change, negative = cytotoxicity” value is 11.9%.

As to `COC(=O)[C@H]1[C@H]2C[C@@H]3c4[nH]c5cc(OC)ccc5c4CCN3C[C@H]2C[C@@H](OC(=O)COc2ccc(OC)cc2)[C@@H]1OC`, the “activity change, negative = cytotoxicity” value is -14.2%.

Regarding `CCCc1ccccc1O`, the “activity change, negative = cytotoxicity” value is 0.739%.

Turning to `CC(C)CCOC(=O)CC(C)C`, the “activity change, negative = cytotoxicity” value was 2.42%.

Regarding `CC(O)CN(CCCN(C)C)CCCN(C)C` (stereo not given), the “activity change, negative = cytotoxicity” value was 0.595%.

Take `COc1ccc2cc(C=O)ccc2c1`: the “activity change, negative = cytotoxicity” value was 5.34%.

For the compound `CN(C)N=Nc1ccccc1`, the “activity change, negative = cytotoxicity” value was -25.4%.

As for `COc1ccc(COC=O)cc1`, the “activity change, negative = cytotoxicity” value is 11.4%.

As to `O=C1C(CCS(=O)c2ccccc2)C(=O)N(c2ccccc2)N1c1ccccc1` (stereo not given), the “activity change, negative = cytotoxicity” value was 9.1%.
